Entries with a potency or affinity are not part of this list. Inconclusive results are not listed. Activity calls are given as the source filed them.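 Rule for the calls: active = falling luminescence with a fitted half-effect concentration at most ten times the top dose in every repeat; inconclusive = repeats disagree, poor fit, or flat moderate signal drop; inactive = the rest.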
Assay: cytotoxicity in NIH/3T3 mouse fibroblasts, dose response, cytotoxicity control, cell-based, mouse embryonic fibroblasts, dry powder, set 2 (AID 493247)

| SMILES | outcome |
| --- | --- |
| CCCNC(=O)C1(C)CCN(C(=O)Cc2ccc(OC)c(OC)c2)C1 (stereo unspecified) | inactive |
| COCCNC(=O)C1(C)CCCN(C(=O)c2cc(OC)c(OC)c(OC)c2)C1 (stereo unspecified) | inactive |
| COc1ccc(CN2CCCC(C(=O)N3CCCC3)C2)c(OC)c1OC (stereo unspecified) | inactive |
| CCCNC(=O)C1(C)CCCN(C(=O)c2ccc(OC(F)F)cc2)C1 (stereo unspecified) | inactive |
| CCNC(=O)C1CCCN(C(=O)c2cc(OC)c(OC)c(OC)c2)CC1 (stereo unspecified) | inactive |
| CCNC(=O)C1(C)CCN(C(=O)c2ccc(OC)c(OC)c2)C1 (stereo unspecified) | inactive |
| COc1ccc(CCN2CC(C(=O)NCc3ccc(F)cc3)CC2=O)cc1OC (stereo unspecified) | inactive |
| CCNC(=O)C1(C)CCCN(Cc2cccc(Oc3ccccc3)c2)C1 (stereo unspecified) | inactive |
| CN(Cc1ccccc1)C(=O)C1CCCN(Cc2ccccc2)C1 (stereo unspecified) | inactive |
| O=C(CNC(=O)c1ccco1)N/N=C/c1ccc([N+](=O)[O-])o1 | inactive |
| COc1ccc(CCNC(=O)C2CCCCC2)cc1OC | inactive |
| COc1ccc(CCN(C)C(=O)C2CCCN(Cc3ccccc3C)C2)cc1OC (stereo unspecified) | inactive |
| COc1cc2c(cc1OC)C(C)N(CCC(N)=O)CC2 (stereo unspecified) | inactive |
| COc1cc(CN2CCC(C(=O)NC(C)c3ccc(OC)c(OC)c3)CC2)cc(OC)c1 (stereo unspecified) | inactive |
| CCCNC(=O)C1(C)CCCN(C(=O)Cc2ccc(OC)c(OC)c2)C1 (stereo unspecified) | inactive |
| CCNC(=O)C1(C)CCCN(C(=O)Cc2ccc(OC)c(OC)c2)C1 (stereo unspecified) | inactive |
